Experimental findings from ChEMBL document CHEMBL1961873, “Compounds: GSK PKIS; Assays: Nanosyn kinase panel” (2012) are described below.

One may read the inhibition as the drop in the measured response relative to a control, in per cent.

The target of assay [1] is T1, Ephrin type-B receptor 2 (Homo sapiens) (UniProt P29323).
T1 sequence (whole entry): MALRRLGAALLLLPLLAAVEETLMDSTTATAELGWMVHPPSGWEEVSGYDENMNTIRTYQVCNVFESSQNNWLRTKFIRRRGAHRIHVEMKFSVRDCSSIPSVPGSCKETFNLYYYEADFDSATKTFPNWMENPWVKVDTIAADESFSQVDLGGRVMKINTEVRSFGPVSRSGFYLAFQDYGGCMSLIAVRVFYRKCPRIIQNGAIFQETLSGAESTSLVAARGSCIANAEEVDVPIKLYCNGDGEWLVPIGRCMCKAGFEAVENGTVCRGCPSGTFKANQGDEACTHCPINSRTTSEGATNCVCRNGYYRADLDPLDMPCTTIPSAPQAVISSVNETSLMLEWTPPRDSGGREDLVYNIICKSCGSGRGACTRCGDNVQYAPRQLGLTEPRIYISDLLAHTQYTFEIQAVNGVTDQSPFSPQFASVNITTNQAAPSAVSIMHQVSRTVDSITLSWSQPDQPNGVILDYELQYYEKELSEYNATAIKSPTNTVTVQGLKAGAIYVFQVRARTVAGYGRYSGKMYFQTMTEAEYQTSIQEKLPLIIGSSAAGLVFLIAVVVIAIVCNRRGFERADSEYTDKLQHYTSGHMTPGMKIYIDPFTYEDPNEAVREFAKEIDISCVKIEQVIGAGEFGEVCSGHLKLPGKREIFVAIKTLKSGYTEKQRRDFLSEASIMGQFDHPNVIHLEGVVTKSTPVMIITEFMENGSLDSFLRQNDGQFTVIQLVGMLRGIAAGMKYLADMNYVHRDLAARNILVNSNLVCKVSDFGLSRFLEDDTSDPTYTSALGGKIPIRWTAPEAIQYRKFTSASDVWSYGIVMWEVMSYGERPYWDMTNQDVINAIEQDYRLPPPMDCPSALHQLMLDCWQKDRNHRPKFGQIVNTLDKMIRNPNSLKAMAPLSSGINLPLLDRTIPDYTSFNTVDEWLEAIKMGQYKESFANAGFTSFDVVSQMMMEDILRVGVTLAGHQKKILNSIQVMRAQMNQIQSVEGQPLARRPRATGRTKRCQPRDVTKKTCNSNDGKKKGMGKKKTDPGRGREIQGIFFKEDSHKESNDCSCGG
The note with it: at 1 µM.

Assay [2] has as its target T2, Ephrin type-B receptor 3 (Homo sapiens) (UniProt P54753).
T2 sequence (whole entry): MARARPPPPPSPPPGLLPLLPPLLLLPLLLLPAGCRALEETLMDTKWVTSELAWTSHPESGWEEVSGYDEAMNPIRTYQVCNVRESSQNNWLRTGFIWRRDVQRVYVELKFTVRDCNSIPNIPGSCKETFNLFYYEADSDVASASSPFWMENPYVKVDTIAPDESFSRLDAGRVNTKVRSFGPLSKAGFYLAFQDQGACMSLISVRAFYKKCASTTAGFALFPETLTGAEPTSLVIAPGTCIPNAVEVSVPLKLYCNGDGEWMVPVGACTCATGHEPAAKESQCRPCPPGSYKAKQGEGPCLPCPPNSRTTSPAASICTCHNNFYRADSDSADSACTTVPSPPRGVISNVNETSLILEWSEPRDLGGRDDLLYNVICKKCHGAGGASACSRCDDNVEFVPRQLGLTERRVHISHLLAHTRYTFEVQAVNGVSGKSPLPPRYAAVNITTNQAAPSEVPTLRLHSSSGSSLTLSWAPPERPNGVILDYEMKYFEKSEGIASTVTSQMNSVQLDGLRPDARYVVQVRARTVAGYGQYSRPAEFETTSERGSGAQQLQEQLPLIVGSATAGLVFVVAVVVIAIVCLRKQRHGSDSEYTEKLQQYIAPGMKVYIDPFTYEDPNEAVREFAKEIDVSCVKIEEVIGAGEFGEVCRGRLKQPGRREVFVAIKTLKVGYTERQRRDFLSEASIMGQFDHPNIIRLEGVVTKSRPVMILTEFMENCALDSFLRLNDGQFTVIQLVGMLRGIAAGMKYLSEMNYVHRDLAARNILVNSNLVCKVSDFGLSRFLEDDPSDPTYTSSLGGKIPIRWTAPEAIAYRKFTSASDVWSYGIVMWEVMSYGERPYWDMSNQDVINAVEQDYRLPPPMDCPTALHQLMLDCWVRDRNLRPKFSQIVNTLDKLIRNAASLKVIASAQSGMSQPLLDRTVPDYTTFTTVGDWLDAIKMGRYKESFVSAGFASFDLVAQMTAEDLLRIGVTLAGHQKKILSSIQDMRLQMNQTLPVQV
To be noted: at 0.1 µM.

The target of assay [3] is T2, Ephrin type-B receptor 3 (Homo sapiens). The note with it: at 1 µM.
Assay [4] concerns the target T3, Ephrin type-B receptor 4 (Homo sapiens) (UniProt P54760).
T3 sequence (whole entry): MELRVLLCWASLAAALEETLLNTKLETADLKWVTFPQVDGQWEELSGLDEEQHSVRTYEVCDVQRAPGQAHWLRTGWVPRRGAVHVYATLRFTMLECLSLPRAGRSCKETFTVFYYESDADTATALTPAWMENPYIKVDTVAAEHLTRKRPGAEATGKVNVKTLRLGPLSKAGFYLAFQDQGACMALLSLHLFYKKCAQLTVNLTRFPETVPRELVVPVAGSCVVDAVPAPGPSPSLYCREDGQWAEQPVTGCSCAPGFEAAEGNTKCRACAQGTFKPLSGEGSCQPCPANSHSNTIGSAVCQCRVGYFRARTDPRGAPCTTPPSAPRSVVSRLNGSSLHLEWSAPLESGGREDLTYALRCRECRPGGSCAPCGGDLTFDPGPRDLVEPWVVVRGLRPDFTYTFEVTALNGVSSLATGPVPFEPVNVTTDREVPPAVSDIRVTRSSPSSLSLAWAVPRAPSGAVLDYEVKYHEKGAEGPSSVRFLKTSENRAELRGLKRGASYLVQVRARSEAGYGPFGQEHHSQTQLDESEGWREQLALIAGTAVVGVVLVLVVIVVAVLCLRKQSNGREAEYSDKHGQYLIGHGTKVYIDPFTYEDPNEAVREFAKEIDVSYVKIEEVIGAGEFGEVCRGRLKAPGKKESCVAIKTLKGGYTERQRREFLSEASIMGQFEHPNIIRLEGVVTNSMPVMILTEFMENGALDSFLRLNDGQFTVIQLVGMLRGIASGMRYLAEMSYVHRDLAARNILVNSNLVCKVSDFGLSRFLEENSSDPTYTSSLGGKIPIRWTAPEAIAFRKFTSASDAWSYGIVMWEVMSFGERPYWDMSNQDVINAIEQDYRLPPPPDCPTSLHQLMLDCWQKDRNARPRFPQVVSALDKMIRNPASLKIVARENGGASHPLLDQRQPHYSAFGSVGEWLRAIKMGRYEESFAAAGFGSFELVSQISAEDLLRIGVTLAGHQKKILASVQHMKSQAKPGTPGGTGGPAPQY
To be noted: at 0.1 µM.

For assay [5], the target named is T3, Ephrin type-B receptor 4 (Homo sapiens). To be noted: at 1 µM.
Assay [6] concerns the target Receptor tyrosine-protein kinase erbB-2 (Homo sapiens) (UniProt P04626). The note with it: at 0.1 µM.
Assay [7] shares this target. To be noted: at 1 µM.
The target of assay [8] is Receptor tyrosine-protein kinase erbB-4 (Homo sapiens) (UniProt Q15303). To be noted: at 0.1 µM.
Chain of Receptor tyrosine-protein kinase erbB-4 (Homo sapiens) (Q15303 whole entry): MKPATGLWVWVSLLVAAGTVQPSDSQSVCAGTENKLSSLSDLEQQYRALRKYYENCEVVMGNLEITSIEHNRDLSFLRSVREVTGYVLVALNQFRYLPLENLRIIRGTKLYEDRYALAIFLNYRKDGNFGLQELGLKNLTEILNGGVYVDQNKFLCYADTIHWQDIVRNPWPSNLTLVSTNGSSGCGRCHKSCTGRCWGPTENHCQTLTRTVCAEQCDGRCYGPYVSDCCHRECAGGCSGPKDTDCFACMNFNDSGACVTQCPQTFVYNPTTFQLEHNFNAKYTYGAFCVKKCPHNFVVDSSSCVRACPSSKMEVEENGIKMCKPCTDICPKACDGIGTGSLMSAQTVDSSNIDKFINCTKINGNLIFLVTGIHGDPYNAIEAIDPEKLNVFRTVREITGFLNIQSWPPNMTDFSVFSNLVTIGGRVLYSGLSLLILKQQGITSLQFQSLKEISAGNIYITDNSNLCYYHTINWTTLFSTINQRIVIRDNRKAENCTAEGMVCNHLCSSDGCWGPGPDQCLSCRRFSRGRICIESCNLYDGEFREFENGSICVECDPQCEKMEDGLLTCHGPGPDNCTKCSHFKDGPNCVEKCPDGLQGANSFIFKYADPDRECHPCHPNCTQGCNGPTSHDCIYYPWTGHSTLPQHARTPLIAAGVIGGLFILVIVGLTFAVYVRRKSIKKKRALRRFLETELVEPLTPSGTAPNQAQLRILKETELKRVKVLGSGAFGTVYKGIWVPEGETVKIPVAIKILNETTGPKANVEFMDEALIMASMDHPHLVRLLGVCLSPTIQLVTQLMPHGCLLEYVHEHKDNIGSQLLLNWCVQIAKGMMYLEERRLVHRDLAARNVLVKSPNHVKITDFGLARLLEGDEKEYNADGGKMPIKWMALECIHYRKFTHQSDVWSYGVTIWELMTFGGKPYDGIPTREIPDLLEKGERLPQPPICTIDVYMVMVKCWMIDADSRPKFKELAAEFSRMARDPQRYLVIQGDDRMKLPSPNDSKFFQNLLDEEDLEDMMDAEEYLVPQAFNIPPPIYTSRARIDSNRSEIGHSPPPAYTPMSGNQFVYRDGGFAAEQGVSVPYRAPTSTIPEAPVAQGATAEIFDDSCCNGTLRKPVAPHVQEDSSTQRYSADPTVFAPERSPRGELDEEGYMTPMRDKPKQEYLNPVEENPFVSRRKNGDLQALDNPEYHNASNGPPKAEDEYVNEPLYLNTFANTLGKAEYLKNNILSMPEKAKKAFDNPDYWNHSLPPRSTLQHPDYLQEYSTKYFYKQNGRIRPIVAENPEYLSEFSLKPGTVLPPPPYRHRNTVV
Assay [9] has the same target. To be noted: at 1 µM.
Assay [10] addresses Tyrosine-protein kinase Fer (Homo sapiens) (UniProt P16591). The note with it: at 0.1 µM.

Chain of Receptor tyrosine-protein kinase erbB-2 (Homo sapiens) (P04626 whole entry): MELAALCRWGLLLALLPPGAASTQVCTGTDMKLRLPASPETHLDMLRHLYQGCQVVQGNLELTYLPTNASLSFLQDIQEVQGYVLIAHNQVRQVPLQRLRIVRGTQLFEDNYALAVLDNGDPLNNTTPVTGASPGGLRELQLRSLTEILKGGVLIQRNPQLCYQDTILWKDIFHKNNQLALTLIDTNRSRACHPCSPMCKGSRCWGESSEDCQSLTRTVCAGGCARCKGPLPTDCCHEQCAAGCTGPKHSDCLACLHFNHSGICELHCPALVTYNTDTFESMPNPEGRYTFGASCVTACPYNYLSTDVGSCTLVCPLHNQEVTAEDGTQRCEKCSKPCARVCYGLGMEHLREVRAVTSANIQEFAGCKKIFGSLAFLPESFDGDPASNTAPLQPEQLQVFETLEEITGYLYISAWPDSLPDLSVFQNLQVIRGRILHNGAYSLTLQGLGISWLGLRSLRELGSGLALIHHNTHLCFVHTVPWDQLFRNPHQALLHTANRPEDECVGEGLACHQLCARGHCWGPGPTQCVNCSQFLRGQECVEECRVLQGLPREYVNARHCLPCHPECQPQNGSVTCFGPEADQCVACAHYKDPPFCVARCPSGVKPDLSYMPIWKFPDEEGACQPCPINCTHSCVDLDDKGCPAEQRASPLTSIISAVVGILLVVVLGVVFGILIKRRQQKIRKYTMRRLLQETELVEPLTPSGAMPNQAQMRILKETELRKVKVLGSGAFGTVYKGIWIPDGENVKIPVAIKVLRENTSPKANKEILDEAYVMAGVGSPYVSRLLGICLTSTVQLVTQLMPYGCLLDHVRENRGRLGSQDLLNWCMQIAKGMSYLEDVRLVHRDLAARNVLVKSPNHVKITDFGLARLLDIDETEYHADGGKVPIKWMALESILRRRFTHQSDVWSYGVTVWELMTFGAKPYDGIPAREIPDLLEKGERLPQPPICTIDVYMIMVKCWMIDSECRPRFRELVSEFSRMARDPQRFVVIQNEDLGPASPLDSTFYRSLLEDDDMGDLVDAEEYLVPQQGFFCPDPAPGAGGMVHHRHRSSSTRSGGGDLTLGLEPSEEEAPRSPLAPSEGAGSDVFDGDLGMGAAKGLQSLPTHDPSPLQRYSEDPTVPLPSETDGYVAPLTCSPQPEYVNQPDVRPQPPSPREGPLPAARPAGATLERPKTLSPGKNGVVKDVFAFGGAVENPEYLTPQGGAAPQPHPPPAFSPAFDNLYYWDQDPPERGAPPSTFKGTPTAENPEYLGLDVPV
Chain of Tyrosine-protein kinase Fer (Homo sapiens) (P16591 whole entry, looked up): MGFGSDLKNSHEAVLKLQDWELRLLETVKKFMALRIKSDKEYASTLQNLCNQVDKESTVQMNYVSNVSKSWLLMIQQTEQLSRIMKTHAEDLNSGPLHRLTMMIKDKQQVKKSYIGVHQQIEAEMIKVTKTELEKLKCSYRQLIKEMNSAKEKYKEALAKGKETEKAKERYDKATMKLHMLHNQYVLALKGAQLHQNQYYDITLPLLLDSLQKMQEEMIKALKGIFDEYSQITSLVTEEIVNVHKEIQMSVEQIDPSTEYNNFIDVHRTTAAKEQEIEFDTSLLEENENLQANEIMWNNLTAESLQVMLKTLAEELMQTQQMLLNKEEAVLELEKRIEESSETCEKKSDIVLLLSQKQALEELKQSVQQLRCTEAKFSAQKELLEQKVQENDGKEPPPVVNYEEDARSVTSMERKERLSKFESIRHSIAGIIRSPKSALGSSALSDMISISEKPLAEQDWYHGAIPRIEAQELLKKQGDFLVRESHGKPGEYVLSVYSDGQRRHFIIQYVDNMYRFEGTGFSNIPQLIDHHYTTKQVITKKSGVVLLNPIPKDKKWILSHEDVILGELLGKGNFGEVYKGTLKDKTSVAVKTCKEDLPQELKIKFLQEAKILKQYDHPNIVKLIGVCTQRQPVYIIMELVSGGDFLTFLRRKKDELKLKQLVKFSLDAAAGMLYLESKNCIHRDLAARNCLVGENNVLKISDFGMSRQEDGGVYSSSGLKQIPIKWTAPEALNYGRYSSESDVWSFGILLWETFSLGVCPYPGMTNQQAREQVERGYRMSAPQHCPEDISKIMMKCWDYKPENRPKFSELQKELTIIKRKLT

Take `O=C1Nc2ccc(-c3cccnc3)cc2C1=Cc1cc(Br)c(O)c(Br)c1`: the inhibition in assay [1] is 11%; in assay [2], 4.6%; in assay [3], 2.28%; in [4], 2.97%; in assay [5], 3.11%; in assay [6] it was -0.94%. For the same molecule, the inhibition in [7] came to 4.88%; in assay [8] it was 9.94%; in assay [9] it was 14.9%; in assay [10], 8.12%.

`COc1cc2ncn(-c3cc(OCc4ccccc4S(C)(=O)=O)c(C#N)s3)c2cc1OC`: the inhibition was 36% in [1]; 5.99% in [2]; 4.4% in assay [3]; 4.74% in assay [4]; 17.1% in assay [5]; 0.83% in assay [6]. Also, the inhibition was -1.42% in assay [7], 8.79% in assay [8], 8.72% in assay [9] and 6.67% in assay [10].

For `Nc1ccc(C#Cc2cncnc2Nc2ccc(OCc3cccc(F)c3)c(Cl)c2)cc1`, the inhibition in assay [1] amounted to 6.65%; in [2], 3.43%; in assay [3], 3.54%; in assay [4], 0.47%; in assay [5], 2.45%; in [6] it was 5.63%. For the same molecule, the inhibition amounted to 10.1% in assay [7], 12.9% in assay [8], 54.4% in assay [9] and 2.93% in [10].

On to `CN(C)C(=O)O[C@H]1CN[C@H](C#Cc2cc3ncnc(Nc4ccc(OCc5cccc(F)c5)c(Cl)c4)c3s2)C1`, for which the inhibition in assay [1] came out at 14.1%; in [2], 4.55%; in [3], 5.69%; in [4], 2.43%; in [5], 3.92%; in assay [6] it was 4%. Further, the inhibition amounted to 50.4% in assay [7], 92.5% in [8], 120% in [9] and 1.02% in assay [10].

Regarding `NS(=O)(=O)c1cccc(-c2cc3ccncc3cc2OCc2ccccc2)c1`, the inhibition in assay [1] stood at 9.74%; in [2] it was 6.23%; in [3], 4.28%; in assay [4], 2.45%; in assay [5] it was 2.84%; in assay [6] it was 1.13%. For the same molecule, the inhibition in [7] was -3.29%; in assay [8], 8.81%; in assay [9], 9.16%; in [10] it was 3.7%.

Regarding `c1ccc(Nc2ncc(-c3ccccc3)o2)cc1`, the inhibition came out at 12.9% in assay [1]; 2.14% in assay [2]; 6.32% in assay [3]; 4.58% in assay [4]; 5.49% in [5]; 43.6% in [6]. For the same molecule, the inhibition in assay [7] is 8.36%; in assay [8] it was 11%; in [9], 16%; in assay [10], 3.09%.

Regarding `Cc1nc(-c2ccccc2)n2nc(NCCCN3CCOCC3)ncc12`, the inhibition in assay [1] was found to be 7.29%; in assay [2], 2.93%; in [3], 3.76%; in assay [4], 1.32%; in assay [5] it was 4.69%; in assay [6], 1.95%. The inhibition in [7] worked out at 5.51%; in assay [8] it was 5.53%; in assay [9], 11.3%; in assay [10], 1.34%.

With `C[C@@H](Oc1cc(-n2cnc3ccc(OCC4CCN(C)CC4)cc32)sc1C(N)=O)c1ccccc1C(F)(F)F`, the inhibition in assay [1] is -1.46%; in assay [2] it was -3.13%; in assay [3], -1.08%; in [4], -1.38%; in assay [5], 0.52%; in assay [6] it was -0.64%. The inhibition in [7] is 0.08%; in assay [8], -5.11%; in [9], -0.34%; in assay [10], -2.09%.
